Laboratory results reported in the supplement of paper PMC6555819.

Key:
Test in all cases: PBM binding z-score (relative to random genomic background probes); higher = stronger binding; sequences stand for … in GC…GCGATTGACAGCGTAGAATGAAGG
[1] = tested on: FXR:RXRa (NR concentration 270 nM, RXRa partner concentration 90 nM)
In short: (§1)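 Probes were double-stranded and carried 34-nt variable regions with direct-repeat seeds, single-nucleotide variants, half-site ablations and random human genomic background sequences, printed on custom Agilent 4×180K protein-binding microarrays. Arrays were incubated 1 h with ligand-free nuclear receptor dimers in PBS pH 7.4, 2% milk, 0.02% Triton X-100, 1 mM DTT, 0.2 mg/mL BSA and 0.4 mg/ml salmon testes DNA. Antibodies against each partner (one per run) detected binding, and scanned fluorescence was regression-normalized. Binding z-scores use the random background probes as reference.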

[2] = tested on: LXRa:RXRa (NR concentration 270 nM, RXRa partner concentration 90 nM)
In short: as §1

[3] = tested on: LXRa homodimer (NR concentration 270 nM)
In short: as §1

[4] = tested on: LXRb:RXRa (NR concentration 270 nM, RXRa partner concentration 90 nM)
In short: as §1

[5] = tested on: LXRb homodimer (NR concentration 270 nM)
In short: as §1

[6] = tested on: PPARa:RXRa (NR concentration 270 nM, RXRa partner concentration 90 nM)
In short: as §1

[7] = tested on: PPARg:RXRa (NR concentration 180 nM, RXRa partner concentration 90 nM)
In short: as §1

[8] = tested on: PPARg:RXRa 270nM:90nM, anti-RXR (NR concentration 270 nM, RXRa partner concentration 90 nM)
In short: as §1

[9] = tested on: PPARg:RXRa 30nM:10nM, anti-RXR (NR concentration 30 nM, RXRa partner concentration 10 nM)
In short: as §1

[10] = tested on: PPARg:RXRa 90nM:30nM, anti-RXR (NR concentration 90 nM, RXRa partner concentration 30 nM)
In short: as §1

[11] = tested on: PPARg:RXRa DBDmut IVT, anti-RXR (DBD mutation: RXRa K156A/R161A, NR concentration 270 nM, RXRa partner concentration 90 nM)
In short: as §1

[12] = tested on: PPARg:RXRa IVT, anti-PPARg (NR concentration 270 nM, RXRa partner concentration 90 nM)
In short: as §1

[13] = tested on: PPARg DBDmut:RXRa IVT, anti-PPARg (DBD mutation: PPARg1 K132A/R137A, NR concentration 270 nM, RXRa partner concentration 90 nM)
In short: as §1

[14] = tested on: PPARg DBDmut IVT, anti-PPARg (DBD mutation: PPARg1 K132A/R137A, NR concentration 270 nM)
In short: as §1

[15] = tested on: PPARg homodimer (NR concentration 180 nM)
In short: as §1

[16] = tested on: PXR:RXRa (NR concentration 270 nM, RXRa partner concentration 90 nM)
In short: as §1

[17] = tested on: PXR homodimer (NR concentration 270 nM)
In short: as §1

[18] = tested on: RARa:RXR (NR concentration 270 nM, RXRa partner concentration 90 nM)
In short: as §1

[19] = tested on: RARa homodimer (NR concentration 270 nM)
In short: as §1

[20] = tested on: RARb:RXRa (NR concentration 270 nM, RXRa partner concentration 90 nM)
In short: as §1

Sequence | PBM binding z-score [1] | PBM binding z-score [2] | PBM binding z-score [3] | PBM binding z-score [4] | PBM binding z-score [5] | PBM binding z-score [6] | PBM binding z-score [7] | PBM binding z-score [8] | PBM binding z-score [9] | PBM binding z-score [10] | PBM binding z-score [11] | PBM binding z-score [12] | PBM binding z-score [13] | PBM binding z-score [14] | PBM binding z-score [15] | PBM binding z-score [16] | PBM binding z-score [17] | PBM binding z-score [18] | PBM binding z-score [19] | PBM binding z-score [20]
TCTTGTAGATCACTAGAGGTTAAGAAAGTGCGCT | 0.684 | 5.11 | 1.63 | 2.67 | 0.128 | 1.88 | -0.00284 | 1.73 | 2.56 | 2.22 | 1.81 | 1.16 | 1.46 | 0.897 | 0.0426 | 3.04 | 0.56 | 1.74 | 0.205 | 1.03
CCTACTGGGCCAAGGTCGTTGATCAGTCAAAGCA | 0.16 | 0.0412 | -0.352 | 0.25 | -0.992 | 1.56 | 1.7 | 2.33 | 0.177 | 1.6 | 3.4 | 3.41 | -1.53 | -1.31 | -0.148 | 0.637 | 0.241 | 0.405 | -0.549 | 1.09
CCTCGGGGGACAACAGGAGGTCAGAGCTGCCAGA | 2.56 | 3.46 | 1.7 | 3.52 | 4.28 | 3.13 | 1.01 | 1.67 | 0.217 | 1.17 | 0.622 | 1.99 | 0.461 | 0.197 | 1.34 | 2.74 | 0.253 | 2.8 | 0.259 | 3.16
GCGACTGTGGCAAAGCAGGTTACCATAAGGTTGG | -0.28 | -0.311 | -0.53 | -0.511 | -1.38 | 0.3 | 0.331 | -0.377 | -0.529 | -0.508 | 0.686 | 0.528 | -0.512 | -1.16 | -0.377 | -0.184 | -0.793 | -0.0448 | -0.9 | -0.0264
AGAATGAGGTTACCCAAGATCAGGGAAACGCTTG | 1.63 | 5.76 | -0.558 | 2.48 | -0.333 | 3.05 | 2.29 | 2.2 | 0.837 | 1.49 | 3.03 | 2.92 | 1.56 | 1.21 | 0.367 | 1.58 | -0.185 | 2.03 | -0.0633 | 1.82
TTACCAAGGTGAAAGGCCGTTGATGCACGCCTTG | 0.494 | 0.431 | -0.517 | 0.397 | -0.951 | 2.49 | 3.77 | 4.98 | 2.95 | 4.9 | 1.83 | 3.1 | 1.11 | -0.0172 | 1.5 | 0.172 | -0.516 | 1.1 | -0.123 | 1.66
TAGCCTAGGTCATTCAGGGACCAGTATAGAAAGC | 4.75 | 3.39 | 0.547 | 2.25 | 0.504 | 3.62 | 2.01 | 2.24 | 0.478 | 1.37 | 0.873 | 2.72 | 0.102 | -0.132 | 0.904 | 1.67 | -0.229 | 2.18 | -0.017 | 3.57
TCTAGCATGCCAGAGGGTCACTCAAGAGGTACGG | 0.892 | 0.929 | -0.463 | 1.43 | -1.1 | 2.5 | 1.02 | 1.69 | 1.89 | 1.76 | 0.74 | 0.403 | -0.182 | -1.1 | 0.757 | 1.74 | -0.449 | 2.86 | -0.513 | 2.11
CAAACTAGGCCACAGAGGTCAAAGTCCGTGCGTA | 5.06 | 5.36 | 5.33 | 5.13 | 0.98 | 5.87 | 7.19 | 6.39 | 4.5 | 5.82 | 7.36 | 7.37 | 2.08 | 0.00435 | 3.3 | 5.81 | 4.73 | 6.18 | 0.998 | 4.29
CCTTACGGGTCACTTCAGGTTATAGCATCGGAGT | 5.1 | 7.75 | 2.3 | 5.47 | 0.687 | 4.36 | 3.23 | 3.7 | 1.22 | 2.2 | 3.08 | 3.1 | 0.834 | 0.414 | 1.97 | 5.04 | 0.776 | 3.67 | 1 | 3.57
TTACCAAGGCGAAAGGTCGTTGATGCACGCCTTG | 1.27 | 1.41 | 0.121 | 1.38 | -0.953 | 3.5 | 5.49 | 6.09 | 5.18 | 6.24 | 0.0972 | 2.19 | -0.305 | -0.595 | 0.815 | 1.96 | -0.0871 | 2.49 | 0.25 | 1.83
CCTATAAGTTGACCATAAGGGCAACCGAAGCTCG | 1.36 | 0.588 | 0.467 | 0.379 | 0.387 | 0.93 | 0.632 | 0.292 | 0.0132 | -0.0263 | 0.357 | 0.771 | 0.17 | -0.0168 | 1.61 | 0.964 | 0.7 | 1.23 | 1.27 | 1.8
TCAGACAGGTGAAGGTAACTAAGGTACGCAGTCG | 1.03 | 2.57 | -0.132 | 1.44 | -0.0558 | 1.51 | 0.892 | 2.34 | 3.8 | 3.21 | 2.56 | 1.27 | 0.501 | 0.42 | 0.309 | 0.646 | 0.152 | 1.22 | 0.362 | 1.24
AATACAGGGTCATCGTAGGACAGAGTACGCACAG | 7.26 | 6.53 | 2.99 | 4.91 | 1.66 | 5.73 | 6.66 | 6.04 | 3.07 | 4.95 | 2.91 | 4.34 | 1.42 | 1.38 | 2.54 | 4.92 | 0.871 | 4.82 | 0.937 | 4.22
